Results on four molecules are retold here after PubChem BioAssay (EPA / NIEHS).

Activity calls are given as the source filed them. How the source made its calls: active means hit-call score of the fitted dose curve at least 0.9, where 1 is the maximum; inactive means score below 0.9.

Assay [1] in a line: ATG_DR4_LXR_CIS: Attagene CIS-FACTORIAL HepG2 Assay for human Liver X Receptor (LXR), DR4 submotif (AID 2282929). Particulars: HepG2 Attagene DR4 cis-reporter, mRNA transcription; AC50: actives raise or lower the signal unless noted; outcome: actives raise or lower the signal unless noted. The gist of the method:
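HepG2 cells transiently transfected with cis-promoter-driven multiplexed reporter units (DR4 element) were dosed for 24 h. Reporter mRNA was quantified by RT-PCR, fluorescent primer extension, HpaI digestion and capillary electrophoresis; bidirectional fitting versus DMSO baseline.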

The target in assay [2] is Aryl hydrocarbon receptor (Homo sapiens) (UniProt P35869). In words: ATG_Ahr_CIS: Attagene CIS-FACTORIAL HepG2 Assay for human Aryl Hydrocarbon Receptor (Ahr) (AID 2282930). Particulars: HepG2 AhR cis-factorial reporter transcription; actives raise or lower the signal. The gist of the method:
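HepG2 cells transiently transfected with cis-element-driven multiplexed reporter transcription units; endogenous transcription factor activity measured as reporter mRNA 24 h after dosing. RT-PCR, 6-FAM labelling, HpaI digestion, capillary electrophoresis; bidirectional fitting versus DMSO baseline.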

Assay [3] in a line: ATG_AP_1_CIS: Attagene CIS-FACTORIAL HepG2 Assay for human Activator Protein 1 (AP-1) (AID 2282931). Particulars: HepG2 Attagene cis-factorial AP-1 reporter mRNA; actives raise or lower the signal. The gist of the method: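 HepG2 cells transiently transfected with cis-element-driven multiplex reporter units; 24 h compound exposure. Reporter mRNA quantified by RT-PCR, FAM-labelled fragments resolved by capillary electrophoresis; bidirectional fit versus DMSO baseline.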

Assay [4] is described as follows: ATG_AP_2_CIS: Attagene CIS-FACTORIAL HepG2 Assay for human Activator Protein 2 (AP-2) (AID 2282932). Particulars: HepG2 AP-2 cis-reporter, Attagene transcription factor profiling; AC50: actives raise or lower the signal unless noted; outcome: actives raise or lower the signal unless noted. The gist of the method: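 Cells (HepG2) transfected with promoter-driven reporter constructs, treated 24 h. Total RNA reverse-transcribed, reporter cDNA PCR-amplified, FAM-labelled by primer extension, digested, resolved by capillary electrophoresis. Activity fitted both directions versus DMSO.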

A short description of assay [5]: ATG_BRE_CIS: Attagene CIS-FACTORIAL HepG2 Assay for human Bone Morphogenetic Protein (BMP) Response Element (BRE) (AID 2282933). Particulars: HepG2 BMP response element reporter, Attagene transcription factor profiling; actives raise or lower the signal. The gist of the method:
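Fluorescence-labelled reporter cDNA fragments, separated by capillary electrophoresis, gave the signal for this component of a 52-readout multiplex. HepG2 cells were transfected, exposed to chemicals for 24 h, and compared with DMSO using bidirectional fitting.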

Assay [6] addresses Retinoic acid receptor alpha (Homo sapiens) (UniProt P10276). Nature of the assay: ATG_DR5_RAR_CIS: Attagene CIS-FACTORIAL HepG2 Assay for human Retinoic Acid Receptor Alpha (RARE), DR5 submotif (AID 2282934).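 On AC50: reporter responds to endogenous RAR alpha beta and gamma in HepG2 not RARA alone.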 The note with it: HepG2 Attagene cis-factorial RARE DR5 reporter, mRNA; actives raise or lower the signal. In outline:
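HepG2 cells transiently transfected with multiplexed reporter units under cis (DR5 RARE) promoters, so endogenous transcription factor activity is measured. After 24 h compound exposure, reporter mRNA is quantified by RT-PCR with fluorescent labelling and capillary electrophoresis; bidirectional fitting versus DMSO.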

In assay [7] the target is Transcription factor E2F1 (Homo sapiens) (UniProt Q01094). In words: ATG_E2F_CIS: Attagene CIS-FACTORIAL HepG2 Assay for human E2F Transcription Factor 1 (AID 2282935). The note with it: HepG2 Attagene cis-reporter, E2F reporter RNA transcripts; actives raise or lower the signal. The gist of the method:
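First, HepG2 cells were transfected with reporter transcription units. Next, they were dosed for 24 h. Then RNA was isolated, converted to cDNA, PCR-amplified, FAM-labeled, HpaI-digested and analyzed by capillary electrophoresis.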

Assay [8] is described as follows: ATG_E_Box_CIS: Attagene CIS-FACTORIAL HepG2 Assay for human Enhancer Box (E-box) (AID 2282936). Particulars: HepG2 E-box cis-reporter transcription, actives raise or lower the signal. The gist of the method: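 Endogenous transcription factor activity was sensed in human HepG2 liver cells through transfected cis-promoter reporter units. After 24 h of dosing, total RNA was reverse-transcribed and reporter cDNA resolved by capillary electrophoresis.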

Assay [9] is described as follows: ATG_M_61_CIS: Attagene CIS-FACTORIAL HepG2 Assay for M61 Transcription Factor (Internal Marker) (AID 2282937). The note with it: HepG2 Attagene CIS-FACTORIAL M61 internal marker reporter; actives raise or lower the signal. The gist of the method: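 HepG2 cells transiently transfected with cis-element-driven multiple reporter transcription units, dosed for 24 h. Reporter mRNA measured by RT-PCR, 6-FAM primer-extension labelling, HpaI digestion and capillary electrophoresis; bidirectional fit versus DMSO baseline.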

Assay [10] is described as follows: ATG_EGR_CIS: Attagene CIS-FACTORIAL HepG2 Assay for human Early Growth Response 1 (EGR1) (AID 2282938). The note with it: HepG2 Attagene CIS-FACTORIAL EGR reporter mRNA; actives raise or lower the signal. In outline: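 HepG2 cells transiently transfected with cis-promoter-driven multiplexed reporter transcription units; reporter mRNA measured 24 h after compound dosing by RT-PCR, 6-FAM primer extension, HpaI digestion and capillary electrophoresis. Bidirectional fit versus DMSO baseline.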

Assay [11] can be described thus: ATG_M_19_CIS: Attagene CIS-FACTORIAL HepG2 Assay for M19 Transcription Factor (Internal Marker) (AID 2282939). Particulars: HepG2 Attagene CIS-FACTORIAL M19 internal marker reporter; actives raise or lower the signal. The gist of the method: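 HepG2, MRTU transient transfection, 24 h dosing. Total RNA → RT-PCR → 6-FAM primer extension → HpaI digest → CE fluorescence. Bidirectional curve fit, DMSO negative control.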

A short description of assay [12]: ATG_ERE_CIS: Attagene CIS-FACTORIAL HepG2 Assay for Estrogen Response Element (ERE) (AID 2282940). The note with it: HepG2 ERE cis-reporter, Attagene RNA transcript; actives raise or lower the signal. In outline:
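After a 24 h chemical treatment, RNA from reporter-transfected HepG2 cells is reverse-transcribed, PCR-amplified and fluorescently labelled. Fragments separated by capillary electrophoresis give reporter signal; DMSO serves as negative control.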

Assay [13] can be described thus: ATG_Ets_CIS: Attagene CIS-FACTORIAL HepG2 Assay for human Erythroblast Transformation Specific (ETS) (AID 2282941). The note with it: HepG2 ETS cis-reporter transcription; AC50: actives raise or lower the signal unless noted; outcome: actives raise or lower the signal unless noted. In outline:
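RT-PCR/capillary electrophoresis fluorescence read-out of reporter mRNA; HepG2 transient multi-reporter transfection; 24 h compound exposure; gain or loss of signal fitted bidirectionally relative to DMSO.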

Assay [14] in a line: ATG_FoxO_CIS: Attagene CIS-FACTORIAL HepG2 Assay for human Forkhead box O (FoxO) (AID 2282943). The note with it: HepG2 Attagene cis-reporter, FoxO element, mRNA; actives raise or lower the signal. In outline:
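HepG2 cells transiently transfected with cis-promoter-driven multiple reporter transcription units; 24 h after chemical dosing, reporter mRNA quantified by RT-PCR, fluorescent primer extension, HpaI digestion and capillary electrophoresis. Bidirectional fitting versus DMSO baseline.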

Assay [15] is described as follows: ATG_GATA_CIS: Attagene CIS-FACTORIAL HepG2 Assay for human GATA Binding Protein (AID 2282944). Particulars: HepG2 GATA cis-element reporter, Attagene multiplex mRNA; actives raise or lower the signal. In outline:
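Cells: HepG2, transiently transfected with cis-regulated reporter transcription units. Exposure: 24 h. Detection: RT-PCR plus capillary electrophoresis of FAM-labeled fragments. Analysis: bidirectional, DMSO as baseline.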

The nature of assay [16]: ATG_GLI_CIS: Attagene CIS-FACTORIAL HepG2 Assay for human Zinc Finger Protein GLI1 (AID 2282945). The note with it: HepG2, Attagene cis-factorial reporter mRNA, GLI element; actives raise or lower the signal. In outline:
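HepG2 cells transiently transfected with cis-promoter multiplexed reporter units report endogenous transcription factor activity. After 24 h chemical exposure, reporter mRNA was quantified by RT-PCR, 6-FAM labelling, HpaI digestion and capillary electrophoresis, with bidirectional fitting against DMSO.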

Assay [17] deals with Bile acid receptor (Homo sapiens) (UniProt Q96RI1). Nature of the assay: ATG_IR1_CIS: Attagene CIS-FACTORIAL HepG2 Assay for human Nuclear Receptor Subfamily 1 Group H Member 4 (NR1H4), IR1 submotif (AID 2282946). Particulars: IR1 reporter transcription, actives raise or lower the signal. The gist of the method: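 Readout: reporter transcript levels by RT-PCR with fluorescent capillary electrophoresis, from HepG2 cells transiently transfected with multiplexed cis-regulated reporters and dosed 24 h. Gain- or loss-of-signal fitted versus DMSO negative control.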
Sequence of Bile acid receptor (Homo sapiens) (Q96RI1 whole entry, looked up): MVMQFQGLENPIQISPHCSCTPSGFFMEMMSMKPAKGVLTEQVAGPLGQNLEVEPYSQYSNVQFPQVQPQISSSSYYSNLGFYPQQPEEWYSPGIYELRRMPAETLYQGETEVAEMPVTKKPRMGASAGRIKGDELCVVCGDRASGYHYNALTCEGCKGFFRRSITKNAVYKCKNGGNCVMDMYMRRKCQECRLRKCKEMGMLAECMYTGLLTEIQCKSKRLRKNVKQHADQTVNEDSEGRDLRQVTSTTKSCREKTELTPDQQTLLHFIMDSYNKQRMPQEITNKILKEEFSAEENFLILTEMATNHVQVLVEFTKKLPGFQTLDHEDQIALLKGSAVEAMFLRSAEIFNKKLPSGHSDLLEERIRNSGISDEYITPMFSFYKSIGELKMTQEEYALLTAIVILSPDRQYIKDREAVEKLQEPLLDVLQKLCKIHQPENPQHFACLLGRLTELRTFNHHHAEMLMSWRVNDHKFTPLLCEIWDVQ

A short description of assay [18]: ATG_ISRE_CIS: Attagene CIS-FACTORIAL HepG2 Assay for human Interferon Regulatory Factor 1 (IRF1) binding to an Interferon-Stimulated Response Element (ISRE) (AID 2282948). Particulars: HepG2 ISRE cis-reporter (Attagene), mRNA transcription readout; actives raise or lower the signal. The gist of the method: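 Read-out: fluorescent RT-PCR products resolved by capillary electrophoresis, reporting endogenous transcription factor activity via ISRE-driven reporter mRNA in transfected HepG2 cells dosed for 24 h; gain or loss fitted relative to DMSO.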

A short description of assay [19]: ATG_GRE_CIS: Attagene CIS-FACTORIAL HepG2 Assay for human Glucocorticoid Response Elements (GRE) (AID 2282947). Particulars: HepG2 GRE cis-reporter, Attagene multiplex mRNA; AC50: actives raise or lower the signal unless noted; outcome: actives raise or lower the signal unless noted. The gist of the method: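 Cells (HepG2) bearing transfected cis-promoter reporter transcription units were treated with chemical for 24 hours. Reporter mRNA was measured via RT-PCR with capillary electrophoresis, and activity was fitted in both directions relative to DMSO.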

The target of assay [20] is Hepatocyte nuclear factor 3-beta (Homo sapiens) (UniProt Q9Y261). In words: ATG_FoxA2_CIS: Attagene CIS-FACTORIAL HepG2 Assay for human Forkhead box A2 (FOXA2) (AID 2282942). The note with it: HepG2 cis-reporter transcription factor activity, 24 h; actives raise or lower the signal. In outline: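 HepG2 cells transiently transfected with multiple cis-regulated reporter transcription units, dosed for 24 h. Reporter mRNA measured by RT-PCR, 6-FAM labelling, HpaI digestion and capillary electrophoresis; bidirectional fitting against DMSO baseline.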
Sequence of Hepatocyte nuclear factor 3-beta (Homo sapiens) (Q9Y261 whole entry, looked up): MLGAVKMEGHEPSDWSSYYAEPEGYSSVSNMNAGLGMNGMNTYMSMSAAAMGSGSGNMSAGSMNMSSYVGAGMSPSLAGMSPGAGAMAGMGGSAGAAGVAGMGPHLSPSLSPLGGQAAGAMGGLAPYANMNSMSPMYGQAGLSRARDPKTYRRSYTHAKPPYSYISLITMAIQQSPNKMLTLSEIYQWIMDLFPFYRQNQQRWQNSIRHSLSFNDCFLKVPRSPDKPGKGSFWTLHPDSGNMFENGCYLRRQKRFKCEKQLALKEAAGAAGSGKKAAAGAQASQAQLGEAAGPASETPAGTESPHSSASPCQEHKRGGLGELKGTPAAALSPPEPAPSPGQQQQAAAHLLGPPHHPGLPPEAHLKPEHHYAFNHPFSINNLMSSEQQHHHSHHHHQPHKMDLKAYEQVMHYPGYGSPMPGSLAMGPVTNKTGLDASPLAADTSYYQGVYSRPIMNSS

Sequence of Aryl hydrocarbon receptor (Homo sapiens) (P35869 whole entry, looked up): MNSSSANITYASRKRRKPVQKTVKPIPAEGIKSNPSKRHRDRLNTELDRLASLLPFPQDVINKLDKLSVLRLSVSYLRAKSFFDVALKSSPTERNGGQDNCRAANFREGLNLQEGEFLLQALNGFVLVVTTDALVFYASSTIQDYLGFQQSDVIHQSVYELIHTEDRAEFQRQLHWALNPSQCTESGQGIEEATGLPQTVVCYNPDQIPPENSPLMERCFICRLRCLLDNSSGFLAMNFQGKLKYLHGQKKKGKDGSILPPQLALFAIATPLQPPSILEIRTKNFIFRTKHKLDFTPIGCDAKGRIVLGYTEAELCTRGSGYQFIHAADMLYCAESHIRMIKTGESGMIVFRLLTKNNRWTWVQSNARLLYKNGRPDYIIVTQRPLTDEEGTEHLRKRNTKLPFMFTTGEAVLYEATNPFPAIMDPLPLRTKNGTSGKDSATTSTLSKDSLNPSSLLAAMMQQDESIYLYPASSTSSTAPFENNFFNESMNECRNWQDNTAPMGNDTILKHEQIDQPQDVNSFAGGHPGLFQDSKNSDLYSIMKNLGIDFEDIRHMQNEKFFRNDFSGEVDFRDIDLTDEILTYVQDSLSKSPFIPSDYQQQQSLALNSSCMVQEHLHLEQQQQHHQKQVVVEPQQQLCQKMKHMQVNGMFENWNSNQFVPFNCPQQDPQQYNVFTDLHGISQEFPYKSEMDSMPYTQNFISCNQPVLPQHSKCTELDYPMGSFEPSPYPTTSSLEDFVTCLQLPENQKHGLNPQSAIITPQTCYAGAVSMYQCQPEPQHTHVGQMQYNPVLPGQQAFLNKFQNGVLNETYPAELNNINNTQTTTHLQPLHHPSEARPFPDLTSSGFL
Sequence of Transcription factor E2F1 (Homo sapiens) (Q01094 whole entry, looked up): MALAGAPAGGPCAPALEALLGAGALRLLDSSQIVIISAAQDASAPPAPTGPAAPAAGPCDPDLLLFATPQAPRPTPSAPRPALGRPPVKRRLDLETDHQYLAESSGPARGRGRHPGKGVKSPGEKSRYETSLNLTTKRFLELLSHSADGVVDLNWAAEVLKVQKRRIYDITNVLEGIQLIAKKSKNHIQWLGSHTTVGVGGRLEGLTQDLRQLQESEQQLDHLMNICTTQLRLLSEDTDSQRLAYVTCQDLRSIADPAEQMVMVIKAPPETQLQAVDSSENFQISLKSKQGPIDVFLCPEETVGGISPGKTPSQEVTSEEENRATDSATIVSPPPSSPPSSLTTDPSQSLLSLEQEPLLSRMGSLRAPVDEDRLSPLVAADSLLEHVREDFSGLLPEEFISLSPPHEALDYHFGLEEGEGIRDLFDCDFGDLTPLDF
Sequence of Retinoic acid receptor alpha (Homo sapiens) (P10276 whole entry, looked up): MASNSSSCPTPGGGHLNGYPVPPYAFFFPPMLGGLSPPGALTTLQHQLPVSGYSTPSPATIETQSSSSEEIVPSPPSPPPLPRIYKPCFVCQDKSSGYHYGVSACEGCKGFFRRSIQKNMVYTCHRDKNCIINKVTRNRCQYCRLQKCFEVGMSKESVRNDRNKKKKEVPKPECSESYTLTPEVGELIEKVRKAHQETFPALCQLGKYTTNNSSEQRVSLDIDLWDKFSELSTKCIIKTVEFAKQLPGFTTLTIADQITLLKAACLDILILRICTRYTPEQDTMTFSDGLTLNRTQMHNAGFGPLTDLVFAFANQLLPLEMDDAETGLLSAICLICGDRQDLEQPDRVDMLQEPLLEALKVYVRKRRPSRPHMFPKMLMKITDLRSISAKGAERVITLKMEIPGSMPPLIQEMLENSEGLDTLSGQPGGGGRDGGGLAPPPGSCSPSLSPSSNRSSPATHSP

Consider `CC1CNCC(C)O1` (stereo not drawn), for which the result in [1], in assay [2], in [3], in assay [4], in [5] and in [6] was inactive. The molecule was called inactive in [7], in assay [8], in [9], in [10], in assay [11] and in assay [12]. Also, the call in assay [13], in assay [14], in assay [15], in [16], in assay [17] and in [18] was inactive.

For `C=Cc1ccc(O)c(OC)c1`, the outcome in assay [1], in assay [2], in assay [3], in assay [4], in assay [5] and in assay [6] was inactive. The result in assay [7], in [8], in assay [9], in assay [10], in assay [11] and in assay [12] was inactive. In addition, the call in [13], in [14], in assay [15], in assay [16], in assay [19] and in assay [18] was inactive.

As usually defined, the AC50 is the midpoint of the concentration-response curve, whichever way the signal moves. On to `CC(C)(C)c1ccc(CCC=O)cc1`, for which the molecule was called inactive in assay [1], in assay [2], in assay [3], in assay [4], in [5] and in [7]. Moreover, the outcome in [8], in [9], in [10], in assay [13], in assay [20] and in assay [14] was inactive. For the same molecule, the molecule was classed as inactive in assay [15], in assay [16], in [19] and in assay [18]. The AC50 in assay [6] was 72.3 µM (active); in [12], 144 µM (active).

Consider `O=C1c2ccc(O)c(O)c2C(=O)c2c(O)ccc(O)c21`, for which the call in assay [1], in assay [4], in assay [5], in [6], in assay [7] and in assay [9] was inactive. Also, the outcome in assay [10], in assay [13], in assay [20], in [14], in assay [15] and in assay [16] was inactive. Also, the result in [17], in [19] and in assay [18] was inactive. The AC50 in assay [2] is 0.0722 µM (active); in assay [3], 50 µM (active); in assay [8], 6.45 µM (active); in assay [12] it was 13.6 µM (active).
